PubChem BioAssay (NCI)
Compounds without any hit were thinned out: in the full panel of roughly 79,000, 15% have a hit. Rule as the data show it: active = growth inhibition above about 70%; inactive = the rest. Where a SMILES comes first, the peptide text is derived from it. The star is where a group is joined. Bz = O=C(c1ccccc1)*; Bn = c1ccc(C*)cc1; βAla = NCCC(=O)O

Assays:
[1] = NCI Yeast Anticancer Drug Screen. Data for the rad50 strain (AID 155);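 also: 0% = growth of vehicle-only cultures of the same strain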; conditions: S. cerevisiae rad50 strain growth inhibition; at 50.0 µM; hits give high values
How it was run: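 Growth of the mutant yeast was measured after compound exposure and referenced to vehicle-treated cultures.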

[2] = NCI Yeast Anticancer Drug Screen. Data for the mec2-1 strain (AID 157); conditions: S. cerevisiae mec2-1 strain, at 50.0 µM, hits give high values
How it was run: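 Each compound was tested on mec2-1 yeast, a strain altered in DNA damage repair or cell cycle control. Growth inhibition is reported relative to vehicle.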

[3] = NCI Yeast Anticancer Drug Screen. Data for the sgs1 mgt1 strain (AID 161);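 also: 0% = growth of cultures given vehicle only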; conditions: S. cerevisiae sgs1 mgt1 strain, at 50.0 µM, hits give high values
How it was run: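 Inhibition of yeast growth, normalised to vehicle-treated controls, is reported for a strain bearing genetic alterations in DNA damage repair.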

[4] = NCI Yeast Anticancer Drug Screen. Data for the cln2 rad14 strain (AID 165);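 also: 0% = growth equal to vehicle treated cultures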; conditions: S. cerevisiae cln2 rad14 strain, at 50.0 µM, hits give high values
How it was run: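 Test compounds were added to cln2 rad14 yeast cultures; inhibition of growth was then determined by comparison with vehicle treatment.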

[5] = NCI Yeast Anticancer Drug Screen. Data for the bub3 strain (AID 167); conditions: S. cerevisiae bub3 mutant strain, at 50.0 µM, hits give high values
How it was run: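 Whole-cell yeast assay. The mutant strain was incubated with compounds, and growth inhibition was determined by comparison with vehicle-treated cells.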

[6] = NCI Yeast Anticancer Drug Screen. Data for the mlh1 rad18 strain (AID 175); conditions: S. cerevisiae mlh1 rad18 strain growth inhibition; at 50.0 µM; hits give high values
How it was run: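 Inhibition values reflect reduced growth of mutant yeast versus vehicle-treated controls following compound exposure; the mutations affect DNA damage repair.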

Measured: growth inhibition

Cc1c(C)c(CSC#N)c(C)c(C)c1CSC#N
inactive: [1] 53.8% | [2] -13.6% | [3] -10.1% | [4] -1.9% | [5] 8.2% | [6] 8.55%

COP(=O)(OC)/C(=C\c1cn(C(c2ccccc2)(c2ccccc2)c2ccccc2)cn1)NC(C)=O
inactive: [1] -9.65% | [2] -32% | [3] -11.4% | [4] -22.1% | [5] -19.1% | [6] -10.2%

COC(=O)C(CSCc1ccccc1)NC(=O)C(CSCc1ccccc1)NC(=O)CCNC(=O)c1ccccc1 (centres undefined) ({Bz-βAla}-Cys(Bn)-Cys(Bn)-OMe; configuration not given here)
inactive: [1] 13.9% | [2] -5.05% | [3] 2.1% | [4] 30.1% | [5] -0.9% | [6] 9.05%

O=C(O)C1Cc2c([nH]c3ccccc23)C(CCCCO)N1 (centres undefined)
inactive: [1] -31.6% | [2] -7.85% | [3] -15.9% | [4] -15.4% | [5] -26.4% | [6] -11.3%

CN=Cc1ccccc1O.CN=Cc1ccccc1O.[Cu+2]
inactive: [1] 6.55% | [2] -8.6% | [3] -10.9% | [4] -73.8% | [5] -2.5% | [6] 3.05%

Cc1cc2cc3c(C)cc(=O)oc3c(C)c2o1
inactive: [1] -35.1% | [2] -37.1% | [3] -28.4% | [4] -8.35% | [5] -10.5% | [6] -17.6%

COC(=O)C(=O)C1CSC2=C(CS(=O)(=O)c3ccccc32)C1=O (centres undefined)
inactive: [1] -4.55% | [2] -9.5% | [3] -10.6% | [4] -2.15% | [5] -17.5% | [6] -2.1%

Cc1cc(=O)c2c(Br)ccc(Br)c2[nH]1
inactive: [1] 3.5% | [2] -16.1% | [3] -1.1% | [4] 3.4% | [5] 7.3% | [6] -13.8%

CC(=O)NNC(=S)/N=C/c1c(C)[nH]n(-c2ccccc2)c1=O
inactive: [1] 4.6% | [2] -7.95% | [3] -22.1% | [4] 2.65% | [5] -6.85% | [6] 17.6%

COc1ccc(-c2cc(C(=O)N/N=C/c3ccc([N+](=O)[O-])cc3)c3ccc(C)cc3n2)cc1OC
inactive: [1] 43.6% | [2] 13.7% | [3] 39.1% | [4] 14.6% | [5] -1.05% | [6] 46.9%

O=[N+]([O-])c1ccc(N=CC2CCC=CO2)cc1 (centres undefined)
inactive: [1] -4.3% | [2] 17.8% | [3] -10.2% | [4] -27.9% | [5] -9.4% | [6] -14.9%

Cc1ccc(-n2cc(-c3ccc(Cl)cc3)c3c2N=CN2NC(c4ccco4)=NC32)cc1 (centres undefined)
inactive: [1] 5.1% | [2] 14.8% | [3] -13.6% | [4] -12.4% | [5] 11% | [6] -15.3%

O=c1oc(=O)c2c1ccc1c2cc2ccc3cccc4ccc1c2c34
inactive: [1] -17.9% | [2] -10.4% | [3] -8.2% | [4] -35.1% | [5] -11.2% | [6] -11.1%

COC(CNc1nc2c(s1)c1c(O)c3c(O)c(C)c4c(c32)C(=O)C(C)(O/C=C\C(OC)C(C)C(OC(C)=O)C(C)C(O)C(C)C(O)C(C)/C=C/C=C(/C)C(=O)N1)O4)OC (centres undefined)
inactive: [1] 6.15% | [2] -5.6% | [3] -13% | [4] 14.3% | [5] -15.6% | [6] -4.65%

C/C(CC(=O)Nc1ccc(NC(=O)/C(C)=N/NS(=O)(=O)c2ccc(C)cc2)cc1)=N\NS(=O)(=O)c1ccc(C)cc1
inactive: [1] 16.2% | [2] 2.95% | [3] -12.8% | [4] -6.35% | [5] -0.9% | [6] 27.1%

CN1CCC(C(=O)NNc2ccccc2)CC1
inactive: [1] -12.1% | [2] -13.2% | [3] -3.75% | [4] 7.3% | [5] 0.1% | [6] 4.7%

O=C(O)CC(/C=C\C(=O)C(=O)O)=C\O
inactive: [1] -6.6% | [2] -6.4% | [3] -11.6% | [4] 3.6% | [5] 4.15% | [6] -10.2%

COC(=S)SSC(=S)NCCN(CCNC(=S)SSC(=S)OC)C(=S)SSC(=S)OC
inactive: [1] 2.05% | [2] 6.2% | [3] -2.65% | [4] -2.7% | [5] 7.8% | [6] 26.6%

CCOC(=O)C1CSC(c2ccccc2)=N1 (centres undefined)
inactive: [1] 8.75% | [2] -4.4% | [3] -2.35% | [4] -4.25% | [5] -8.35% | [6] 27.1%
